The record followed here is the supplement of paper PMC6555819.

The assay concerns RXRa DBDmut IVT, anti-RXR (DBD mutation: RXRa K156A/R161A, NR concentration 90 nM). Kind of assay: PBM binding z-score (relative to random genomic background probes); higher = stronger binding; sequences stand for … in GC…GCGATTGACAGCGTAGAATGAAGG
The gist of the method: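 Custom Agilent 4×180K protein-binding microarrays carried double-stranded probes, each with a 34-nt variable region. These regions held direct-repeat seeds, single-nucleotide variants, half-site ablations and random human genomic background sequences. Ligand-free nuclear receptor dimers were incubated on the arrays for 1 h, antibodies against each partner (one per run) detected binding, and scanned fluorescence was regression-normalized. Binding z-scores take the random background probes as reference.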
CCGAGTAGGTTATGGGGCATCCAGGCAACGGTGA gave a PBM binding z-score of -0.816.
The figure for GGAAAGAGGGCAAAGTTGATAGCATCTGTCGACG is 1.85.
In the case of CAGCCTAGGTCAAGGCCAGTATAGGAGGAACGTT, the PBM binding z-score worked out at 0.701.
The figure for AGTATTAGTTGAGACGAGGGCAACCGATAGGTTG is 0.464; for TCTCGGAGGACACGAAAGATCAGAGCTCGACATC it is 0.716; for ATAAGTAGGTTAAGGGTCATTCAGGTTGGTTCGC it is 2.28.
The figure for CCTAGTTGGTTAGGAGGTCACACACCGGATATGA is 0.861.
CGTCAAAGTTCAACTAAGGTAACGGAAAGCACGC: the PBM binding z-score was determined as 4.63.
The result for ATCTCTAGGTAACAGTTCAGTGAATCCCGAGGAT reads 0.0711.
The result for TAGCCTAGGTCAGATCGGGCCACTATACGCTATA reads -0.221.
On to CGTCAAAGTTAAACTAAGGTAACGTAAAGCACGC, for which the PBM binding z-score worked out at 0.0253.
Regarding ACTTACGGGTCAACGAGGTTTTAGCACGCGTATA, the PBM binding z-score is 2.16.
The figure for CCTGCTAGGTCAATGGTTAGCTAAAGCAGCTCGC is 1.65; for CGTCAAAGTTCATCTAAGGTAACGTAAAGCACGC it is 5.14.
Regarding TCTTGTAGATCAAAGGTTAAGTAAGCCGAAGCCT, the PBM binding z-score turned out to be 0.911.
The sequence CCGACTGGGGCAGAAAGGGTACCATACCATCCGG returned a PBM binding z-score of -1.36.
For GCTGCTAGGTCAACTGATGGTCAGGTAAAGCTCG, the PBM binding z-score came out at 1.6.
In the case of TCAGACAGGTGCAGGTAACTCAGGTACGCAGTCG, the PBM binding z-score amounted to 0.956.
The figure for TAGCCTAGGTCATGCGGGCCGGTATAGTGTCGGC is 0.444.
Turning to TTTTGTAGATCAATAGAGGTTAAGAAAGTGCGCT, the PBM binding z-score was -0.0202.
In turn, TAGCCTAGGTCATTGGTCCAGTATAGTACGCATC yielded a PBM binding z-score of 1.98.
Turning to TCATATAGGTAAATGCAAGGTGAAAGTCCGATCT, the PBM binding z-score turned out to be 1.93.
The figure for ATCTCGAGGTAACAAGTTCAGTGAAAGAGAGGAC is 0.518; for AATACAGGGTCATCGTAGGCCAGAGAACGCACAG it is 3.55.
The result for GCAGACAAGTGAAACGCAGGTAACTCAGGGTGGC reads -0.633; that for TCATATAGGTAATACGGGTGAAAGTCGGCATCTA, 1.33; that for GCGTATAGGTAATACAAGGTGAAAGTCCGATTGT, 0.141.
With CAAACTAAGTCAAAGGTCAAAGTCGAGCCAACCA, the PBM binding z-score came to 2.2.
As for GCTATTAGTTGAAAGGCCAACCGAATGATTCTCG, the PBM binding z-score turned out to be 1.04.
The sequence GCATAGAGGTAATACAAGGTGAAAGTCCGATTGT registered a PBM binding z-score of 0.392.
The figure for ATATGTAGGTTTAGGGTCATTCAGGTTGGTTCGC is 2.74; for TCTCGGAGGACACGAAAGGTCAGAGTTCGACATC it is 1.45; for TAGCCTAGGTCTTTGGGCCAGTATAGTACGCATC it is -0.783.
The figure for CCTCGGAGGACAGAAGGCCAGAGCTGTCCGCTTT is -0.346.
The figure for TTACCAAGGTGTAAGGTCGTTGATGCACGCCTTG is 0.411.
Take ATCTCTAGATAACAAGTTCAGTGAAAGAGAGGAC: the PBM binding z-score came to 0.583.
ATCGAAAGGTCGAGGTGAATATAGAGAAAGGGAA yielded a PBM binding z-score of 0.922.
Sequence CATACAGGGTTAGCTAGGCCAGAGTAGGGACGGC returned a PBM binding z-score of -0.487.
Take CCTGCTATGTCATGGTCAGCTAATCTACAGTATG: the PBM binding z-score came out at 0.877.
Take AGAATGAGGTAATTAAGATCAGGGAATTGCGGTC: the PBM binding z-score is -0.166.
